Experimental data from PubChem BioAssay (NCI).
This is part of a sample that, as a whole, favours compounds with a hit. Of some 83,000 tested, about 20% had one in any assay.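 Plates (96-well) were seeded with cells, treated with compound at one concentration, and incubated for 48 hours before percent growth was determined.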 Values without a mark were called inactive. Calls of active or inactive are those of the source. Rule for the calls: active = growth percent below 10; inactive = the rest.

Assays:
Test in all cases: NCI-60 one-dose screen, 48 h (100 = growth as untreated, 0 = no growth, -100 = all killed)
Settings in all cases: 10 µM unless noted
T-47D breast = test system: T-47D breast
MDA-MB-435 melanoma = test system: MDA-MB-435 melanoma
SW-620 colon = test system: SW-620 colon
MCF7 breast = test system: MCF7 breast
HCT-116 colon = test system: HCT-116 colon
HCC-2998 colon = test system: HCC-2998 colon
KM12 colon = test system: KM12 colon

Structure (SMILES) | growth (T-47D breast) | growth (MDA-MB-435 melanoma) | growth (SW-620 colon) | growth (MCF7 breast) | growth (HCT-116 colon) | growth (HCC-2998 colon) | growth (KM12 colon)
NS(=O)(=O)c1ccc(Nc2nc(Nc3ccccc3)nc3nnc(SCC(=O)NC4CCCCC4)n23)cc1 | 104% | 110% | 106% | 100% | 99.8% | 109% | 102%
C[C@@H](Nc1ncnc2ccc(-c3cnc(Cl)c(NS(C)(=O)=O)c3)cc12)c1ccccc1 | 9.4% (active) | 60.9% | 67.7% | 21.3% | 61% | 70.6% | 89.3%
COc1ccc(S(=O)(=O)NCCCNc2nccc(-c3[nH]c(-c4ccccc4)nc3-c3ccc(Cl)c(O)c3)n2)cc1 | 54.4% | 36.9% | 107% | 73.2% | 57.8% | 112% | 77.6%
Cc1ccc(N2C(=O)/C(=C/C=C/c3ccco3)SC2=S)cc1 | 71.6% | 90.6% | 90.1% | 66.4% | 94.2% | 101% | 95.4%
COc1ccc(S(=O)(=O)NCCCNc2nccc(-c3cn(C(C)(C)C)nc3-c3ccc(Cl)c(OC)c3)n2)cc1 | 77.3% | 89.6% | 99.3% | 82.4% | 66.6% | 124% | 93%
COc1cc(/C=N/NC(=O)c2cn(C3CC3)c3c(OC)c(N4CC5CCCNC5C4)c(F)cc3c2=O)ccc1O (centres undefined) | -30.4% (active) | 95.3% | 0.437% (active) | -27.7% (active) | -59.1% (active) | 14.8% | 69.2%
O=C(CN1CCN(c2cc(=O)[nH]c3ccc(F)cc23)CC1)Nc1ccc(Cl)cc1 | 66.3% | 96% | 93.8% | 58.8% | 57.6% | 92.3% | 91.6%
COC(=O)c1ccc(NC2=C/C(=N/S(=O)(=O)c3ccc(C(=O)O)cc3)c3ccccc3C2=O)cc1 | 4.9% (active) | -93.1% (active) | -30% (active) | -58.2% (active) | 5.32% (active) | 105% | 51.1%
NS(=O)(=O)c1ccc(Nc2nc(SCC(=O)c3ccc(Cl)cc3)nc3c2CCCC3)cc1 | 13.5% | 54.4% | 40.5% | 25.4% | 36.8% | 21.6% | 19.6%
Cc1ccc2sc3c(c2c1)OC(N)=C(C#N)C3c1ccc(Cl)cc1 (centres undefined) | 56.6% | -10.7% (active) | 63.4% | 13.8% | 88% | 84.8% | 45.5%
CC1=NC2=NC(=O)/C(=C3/N=C(C)C=C(c4ccccc4)N3N)NN2C(c2ccccc2)=C1 | 102% | 108% | 108% | 93.6% | 102% | 110% | 98.4%
Oc1[nH]c2ccccc2c1Nn1c(N=N/C=c2/ccc3c(c2)C=NN=3)n[nH]c1=S | 99% | 103% | 99% | 77.1% | 104% | 118% | 93.3%
NC/C(=C/F)COc1ccc2nc(NCc3cccnc3)oc2c1 | 103% | 102% | 96.7% | 89.3% | 96.4% | 117% | 103%
CC1(C)[C@@H](O)CC[C@]2(C)[C@H]3CC[C@@H]4[C@H]5[C@H](C(=O)/C=C\c6ccccn6)CC[C@]5(O)CC[C@@]4(C)[C@]3(C)CC[C@@H]12 | 59% | 27.4% | 18.5% | 31.8% | 2.84% (active) | 52% | 30.7%
COC[C@]12CCC(C)(C)C[C@H]1C1=CC[C@@H]3[C@@]4(C)CCCNC(C)(C)[C@@H]4CC[C@@]3(C)[C@]1(C)CC2 | 28.8% | -76.3% (active) | -61.6% (active) | -71% (active) | -89.6% (active) | -91.2% (active) | -25.6% (active)
CCc1cccc2c3c(sc12)C(c1ccc(Cl)cc1)C(C#N)=C(/N=C/c1ccc(Cl)cc1)O3 (centres undefined) | 25.7% | -58.4% (active) | 29.3% | 15.8% | 22.2% | 7.72% (active) | 13.2%
Cc1cc(S(=O)(=O)N(C)C)cc(NCC(=O)NC(=O)NCC(C)C)c1C | 110% | 98.8% | 98.4% | 94.8% | 100% | 120% | 102%
C[C@H]1c2[nH]c3ccccc3c2C[C@H]2C(=O)N(CCCCCCC(=O)NO)CC(=O)N21 | 61% | 84% | 80.5% | 70.8% | 72.8% | 114% | 84.1%
CCCn1cnc2c(c1=N)C(c1ccc(F)cc1)c1sc3c(CC)cccc3c1O2 (centres undefined) | 72.7% | -25.2% (active) | 17.7% | 18.1% | 7.53% (active) | 24.2% | 10.7%
COc1ccc([C@@H]2[C@@H](O)C(=O)N2c2cc(OC)c(OC)c(OC)c2)cc1F | 68% | -12% (active) | 22.5% | 9.59% (active) | 2.32% (active) | 5.15% (active) | 6.09% (active)
COc1cc(-c2nn(C(C)(C)C)cc2-c2ccnc(NCCCNS(=O)(=O)c3ccc(Cl)cc3)n2)ccc1Cl | 64.2% | 72.2% | 91.1% | 52.2% | 39% | 108% | 68.8%
O=C(Nc1ccc(N=Cc2c(O)[nH]c3ccccc23)cc1)Nc1nccs1 | 41.2% | -52.7% (active) | 21.4% | 22.7% | 27% | 73.9% | 59.2%
NS(=O)(=O)c1ccc(Nc2nc(N/N=C/c3ccc(Cl)cc3)nc(Nc3ccccc3)n2)cc1 | 44.8% | 57.7% | 101% | 38.7% | 44.3% | 76.4% | 63.3%
C[C@@H](Nc1c(C#N)cnc2ccc(-c3cnc(Cl)c(NS(C)(=O)=O)c3)cc12)c1ccccc1 | 0.239% (active) | 8.87% (active) | 9.39% (active) | 6.51% (active) | 4.05% (active) | 16.7% | 15.1%
COc1cc(-c2nn(C(C)(C)C)cc2-c2ccnc(NCCCNS(=O)(=O)c3ccc(F)cc3)n2)ccc1Cl | 85.1% | 75% | 95.9% | 74.3% | 56.1% | 108% | 78.5%
COc1ccccc1C(=O)Nc1cccc2c1C(=O)C(=O)C=C2 | 98.8% | 96.8% | 94.2% | 81% | 99% | 122% | 99.3%
Nc1ccccc1NC(=O)c1ccc(NC(=O)C/C=C/c2cccnc2)cn1 | 8.26% (active) | 19% | 14.5% | 5.84% (active) | 4.69% (active) | 9.51% (active) | 26.2%

Structure (SMILES) | growth (T-47D breast) | growth (MDA-MB-435 melanoma) | growth (SW-620 colon) | growth (MCF7 breast) | growth (HCT-116 colon) | growth (HCC-2998 colon) | growth (KM12 colon)
COc1ccc2c(c1)c(CC(=O)[Se]CC(=O)O)c(C)n2C(=O)c1ccc(Cl)cc1 | 103% | 51.2% | 113% | 37.4% | 98.1% | 119% | 101%
COc1cc(-c2nn(C(C)(C)C)cc2-c2ccnc(NCCCNS(=O)(=O)c3cccc(F)c3)n2)ccc1Cl | 69.5% | 77.9% | 89.7% | 71.3% | 52.4% | 103% | 80.3%
Cn1ccnc1C(=O)/C=C/c1ccc(CNC(=O)c2ccc(F)cc2)cc1 | 33.4% | 44.1% | 9.37% (active) | 11.6% | 13.2% | 35.9% | 22.1%
N#Cc1c(-c2cccs2)cc(-c2cnccn2)nc1SCC(=O)c1ccc(F)cc1 | 106% | 93.3% | 96.7% | 85.7% | 96.6% | 117% | 99%
O=C(Nc1ccc2c(ccn2Cc2ccccn2)c1)c1ccnnc1 | 97.9% | 98.3% | 101% | 102% | 93.2% | 120% | 99.4%
O=C(Nc1ccc2c(ccn2Cc2ccccn2)c1)c1cnccn1 | 101% | 100% | 93.7% | 98.1% | 100% | 115% | 100%
C[C@H](CCC(=O)NCc1ccc(C(=O)Nc2ccccc2N)cc1)[C@H]1CC[C@H]2[C@@H]3[C@@H](O)C[C@@H]4C[C@H](O)CC[C@]4(C)[C@H]3CC[C@]12C | 48% | 60.2% | 56% | 45.7% | 31.2% | 89.5% | 64%
O=c1[nH]c2ccccc2cc1CSc1ccccc1Nc1nccc(-c2ccc(Cl)cc2)n1 | 93.3% | 99.9% | 101% | 81.1% | 100% | 114% | 100%
CCN(CC)c1ccc2c(c1)Oc1nc(N)c(C#N)c(N)c1C2Sc1ccc(C)cc1 (centres undefined) | -41.8% (active) | -95.5% (active) | -62.5% (active) | -70.7% (active) |  | -90.2% (active) | -48.8% (active)
COc1ccc(C(=O)c2c(N)c(C#N)cn2-c2ccccc2OC)cc1 | 32.1% | -27.8% (active) | 20.3% | 13.9% | 22.2% |  | 27.5%
Nn1c(N/N=C/c2nc3ccccc3s2)n[nH]c1=S | 108% | 110% | 105% | 93.7% | 107% | 123% | 102%
CCN(CC)c1cn(-c2ccc(S(N)(=O)=O)cc2)nn1 | 108% | 104% | 101% | 97.5% | 116% | 107% | 102%
COc1ccc([C@@H]2c3[nH]c4ccccc4c3C[C@H]3C(=O)N(C4CCN(CC5CCCCC5)CC4)CC(=O)N23)c(OC)c1 | 101% | 73.6% | 80.1% | 42.6% | 50% | 78.6% | 82.3%
CCCCc1nc(/C=N/Nc2nc(Nc3ccccc3)nc(Nc3ccc(S(N)(=O)=O)cc3)n2)c(Cl)[nH]1 | 14.9% | 90.3% | 75.1% | 46.8% | 90% | 70.4% | 103%
COc1ccc(/C(N)=N/C(N)=N/c2nc3ccccc3s2)cc1 | 80.4% | 20.3% | 65.4% | 71.2% |  | 91.9% | -11.5% (active)
C=C(C)[C@@H]1CC[C@]2(COCCCNCCC#N)CC[C@]3(C)[C@H](CC[C@@H]4[C@@]5(C)CC[C@H](OCCCNCCC#N)C(C)(C)[C@@H]5CC[C@]43C)[C@@H]12 | 53.3% | 56.4% | 64.7% | 32.5% | 24.7% | 31.8% | 64.4%
Nc1nc(Nc2ccccc2SSc2ccccc2Nc2nc(N)nc(-c3ccc4ccccc4c3)n2)nc(-c2ccc3ccccc3c2)n1 | 74.9% | 85.2% | 104% | 76% | 57.9% | 120% | 51.5%
CCCn1cnc2c(c1=N)C(c1ccc(F)cc1)c1sc3c(C)cccc3c1O2 (centres undefined) | 38.3% | -58% (active) | 16.4% | 18.4% |  | 57.3% | 24.9%
CC(=O)Nc1cccc(Nc2nc(N[C@H](C)c3ccccc3)c3ccccc3n2)c1 | 78.8% | 24.3% | 61.5% | 27.8% | 31% | 88.7% | 55.9%
CC(=O)Nc1cccc(Nc2nc(N[C@@H](C)c3ccccc3)c3ccccc3n2)c1 | 58.4% | -48.9% (active) | 20.4% | 8.63% (active) | 6.47% (active) | -6.49% (active) | 22.9%
NC(N)=Nc1ccc(Nc2cccc(Oc3ccc(Cl)c(C(F)(F)F)c3)c2)cn1 | 23.7% | 18.3% | -60.5% (active) | -11.2% (active) | -72.9% (active) | -33.1% (active) | -58.7% (active)
Nc1nc(Nc2ccccc2SSc2ccccc2Nc2nc(N)nc(-c3ccccc3)n2)nc(-c2ccccc2)n1 | 74.7% | 90.6% | 70.5% | 68.3% | 61.3% |  | 22.1%
CC(C)(O)c1cncc(-c2ccc3ncnc(NCc4ccccc4)c3c2)c1 | 64.2% | 92.3% | 98.9% | 58.5% | 97.8% | 92.8% | 101%
CC1(C)[C@@H](O)CC[C@]2(C)[C@H]3CC[C@@H]4[C@H]5[C@H](C(=O)/C=C\c6ccc([N+](=O)[O-])cc6)CC[C@]5(O)CC[C@@]4(C)[C@]3(C)CC[C@@H]12 | 57.7% | 36.1% | 30.2% | 38.7% | 4.14% (active) |  | 53.3%
c1ccc(C(c2nc3ncncc3[nH]2)N2CSc3nc4ccccc4n3C2)cc1 (centres undefined) | 110% | 105% | 98% | 94.9% | 114% | 107% | 94.4%
Nc1ncc(-c2ccc3ncnc(N4CCc5cc(F)c(Cl)cc54)c3c2)cn1 | 13.5% | 27.1% | 40.7% | 11.9% | 20.5% |  | 50.6%
